From PubChem BioAssay
Cruzain noTriton: inhibitors of Trypanosoma cruzi cruzain without detergent | P25779 | purified cruzain, Z-FR-AMC fluorescence, no detergent | Potency, µM, for inactives: max response, negative = inhibition, most hits filed as inhibitors | 2.3% of 200,000 active;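 further: plate controls were enzyme without inhibitor for no effect and buffer without enzyme for full effect; nearly all actives have a fitted effect of over 40% in size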
Target sequence (P25779 123-467 limits assumed): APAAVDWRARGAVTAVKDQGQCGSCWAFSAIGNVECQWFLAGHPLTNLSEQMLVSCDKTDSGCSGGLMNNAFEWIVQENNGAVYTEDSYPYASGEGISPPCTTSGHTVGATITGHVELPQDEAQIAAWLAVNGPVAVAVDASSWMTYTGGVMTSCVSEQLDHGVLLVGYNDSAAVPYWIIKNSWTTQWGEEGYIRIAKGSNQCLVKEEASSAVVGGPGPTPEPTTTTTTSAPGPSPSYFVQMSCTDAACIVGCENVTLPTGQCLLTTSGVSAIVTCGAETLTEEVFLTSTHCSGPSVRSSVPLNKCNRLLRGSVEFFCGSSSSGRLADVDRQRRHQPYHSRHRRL
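Detergent-free condition (0.00005% Triton X-100) in acetate buffer pH 5.5 with DTT. 1.5 nM enzyme and compound were pre-mixed 15 min, then 2 uM Z-FR-AMC substrate added; reaction progress from fluorescence change between first and third reads (60 s).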
Cruzain Triton: blocks cruzain activity in presence of Triton detergent. Potency, µM, without a hit: max response, negative = inhibition, most hits filed as inhibitors. 0.43% of 200,000 active. AID 1478. purified cruzain, Z-FR-AMC fluorescence, 0.01% Triton;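 further: plate controls were neutral wells for no effect and buffer without enzyme for full effect; nearly all actives have a fitted effect of over 40% in size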
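Cysteine protease activity tested under reducing, mildly acidic conditions (100 mM sodium acetate pH 5.5, 5 mM DTT) plus 0.01% Triton X-100. Cruzain 1.5 nM; substrate Z-FR-AMC 2 uM; 15 min compound preincubation at room temperature.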
NS1 function inh: blocks influenza NS1 protein function; Potency, µM (doses to about 46.1 µM), for inactives: at the top dose activity, positive = more growth; 0.4% of 270,000 active; calls by dose curve; further: actives are rising curves; nearly all actives have a fitted effect of over 50% in size
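In this qHTS, NS1 from influenza A is expressed in budding yeast, where it slows growth. Cells are switched from glucose to 2% galactose medium (pH 6.0, -URA), treated with compound, and growth recovery is read at OD600.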
Active calls of the source: *; ? = inconclusive; · = not tested or not shown. This is one part of a sample in which hits are shown more often than they occur. Unless noted, the call rests on the fitted dose curve; in most records, active means well fitted curve in the direction sought with a large enough effect; inconclusive means small, poorly fitted or top-dose-only effect, or another doubt; inactive means no such curve, though single readings can be large; an effect the other way counts as inactive or inconclusive. Potency means the concentration at half of the fitted maximal effect.

SMILES | Cruzain noTriton | Cruzain Triton | NS1 function inh
Nc1nc(Cl)cc(Oc2ccccc2F)n1 | · | · | -6%
Cn1c2ccccc2c2cc(/C=N/NC(=O)c3ccc(N)cc3)ccc21 | · | · | -52%
Cc1cc(C)c(S(=O)(=O)N2CCN=C2c2ccccc2)c(C)c1 | 5% | -5% | -2%
O=C1OCCN1C(=O)[C@H]1[C@H](c2ccc(Cl)cc2)C(c2ccc(F)cc2)=NN1c1ccc(Br)cc1 | 11µM* | -13% | ·
CNC(=O)c1ccccc1NC(=O)c1c(O)c2c([nH]c1=O)CCCC2 | ? | -1% | -15%
COc1ccc(NS(=O)(=O)c2ccc(N/N=C(\C)c3ccncc3)c([N+](=O)[O-])c2)cc1 | 13µM* | -8% | ?
COc1ccc(OC)c(C(=O)CN2CCN(S(=O)(=O)c3ccc(Br)cc3)CC2)c1 | 25µM* | 2% | -17%
COC(CNC(=O)c1ccc2nc(-c3cccs3)c(-c3cccs3)nc2c1)OC | 29% | -12% | -7%
COc1ccc(NC(=O)c2c(Nc3ccccc3)sc(C(=O)c3ccc(F)cc3)c2N)cc1 | 10µM* | -8% | -2%
COc1ccc(Nc2cc(C(=O)NCc3ccccc3OC)c3ccccc3n2)cc1 | 11% | -10% | ·
CC1CCN(S(=O)(=O)c2ccc3c(c2)N(CC(=O)NCCCN2C(C)CCCC2C)C(=O)CO3)CC1 (stereo unspecified) | · | · | -3%
Cn1c(=O)c(C(=O)COC(=O)c2cc(-c3ccco3)nc3ccccc23)c(N)n(Cc2ccccc2)c1=O | 12% | -15% | 8.9µM*
CCn1cc(S(=O)(=O)Nc2cc(C)ccc2F)cn1 | · | · | 6%
CCCCCn1c(N)c(C(=O)NCc2cccs2)c2nc3ccccc3nc21 | 4% | 0% | 8%
COCCN1CCn2c(nc3cc(NC(=O)c4cccs4)ccc32)C1 | 3% | 5% | ?
COc1ccc2c(c1)c(=O)c(S(=O)(=O)c1ccc(C)c(C)c1)cn2CC(=O)Nc1ccccc1 | -8% | -5% | ·
COc1ccccc1CC(=O)Nc1ccc(-c2noc(COc3ccc(Cl)c(C)c3)n2)cc1 | 25µM* | 4% | 7%
NNc1nc(-c2ccccc2)cc(-c2ccccc2O)n1 | 16µM* | -5% | -19%
COc1ccc(CNC(=O)C(C)n2nc(C)c3sc4ccccc4c3c2=O)cc1OC (stereo unspecified) | -2% | -3% | ·
COc1ccc(Nc2cc(C(=O)NCc3ccco3)c3ccccc3n2)cc1 | 13µM* | -7% | ?
Cc1cccc(-n2nc(C(=O)Nc3ccccc3)n3c(=O)cc(-c4ccccc4)nc23)c1 | 7.9µM* | -1% | 0%
O=C(NC1CCCC1)C(c1ccncc1)N(C(=O)Cc1cccs1)c1ccccc1 (stereo unspecified) | · | · | -1%
Cc1cc(-c2ccc(N=Nc3cc(S(=O)(=O)O)c4ccccc4c3N)c(C)c2)ccc1N=Nc1cc(S(=O)(=O)O)c2ccccc2c1N | ? | 7.9µM* | ·
Cc1sc2ncnc(N(C)C3CCCCC3)c2c1C | · | · | 2%
COc1ccc(N2CCN(S(=O)(=O)c3ccc(Cl)c(C(F)(F)F)c3)CC2)cc1 | 16µM* | 4% | 15%
SMILES | Cruzain noTriton | Cruzain Triton | NS1 function inh
O=C1CN(C(=O)CSc2nc3cc(Cl)ccc3c(=O)n2Cc2ccccc2)c2ccccc2N1 | ? | -2% | ?
COc1ccc(CC(=O)Nc2ccc(-c3noc(-c4cccc(OC)c4)n3)cc2)cc1 | 7.9µM* | 3% | ?
CC(=O)NCC(=O)OCC(=O)c1ccc(C)cc1 | 6% | 7% | 2%
O=C(/C=C/c1ccco1)NC(=S)Nc1ccc(C(=O)O)cc1 | · | · | 4%
O=C(NCc1cccs1)c1ccccc1[N+](=O)[O-] | -6% | 1% | 16%
Cc1cccc(C2=NN(c3ccc(Br)cc3)[C@@H](C(=O)N3CCOC3=O)[C@@H]2C)c1 | 28µM* | 0% | ·
CCc1ccccc1NC(=O)CCC(=O)OCC(=O)c1ccc(-c2ccccc2)cc1 | 16µM* | -2% | ?
O=C1OCCN1C(=O)[C@H]1[C@H](c2ccc(Cl)cc2)C(c2ccc(F)cc2)=NN1c1ccccc1 | ? | 3% | ·
Nc1nc2c([N+](=O)[O-])cccc2s1 | · | · | 0%
COC(=O)c1sccc1NC(=S)N1CCN(c2cccc(C)c2C)CC1 | 16µM* | -2% | -2%
c1ccc2c(Nc3nc(N4CCOCC4)c4ccccc4n3)cccc2c1 | -8% | -8% | -34%
O=C(NCCC1=CCCCC1)C(=O)NCc1ccncc1 | · | · | -4%
CSCCC(NC(=O)c1ccccc1)C(=O)Nc1ccc(C)cc1 (stereo unspecified) | -18% | 0% | ?
Cc1cc(C(F)(F)F)nc(SCC(=O)c2cccc([N+](=O)[O-])c2)n1 | -5% | -2% | 5%
CCN(CC)c1ncnnc1-c1ccccc1 | -2% | -2% | 14%
O=[N+]([O-])c1cc(C(F)(F)F)ccc1-n1nnc2ccccc21 | 6% | -5% | -4%
